In PubChem BioAssay (NCI) one finds growth data, which are given here for 9 compounds.

Common to all, as to assay: NCI-60 one-dose screen, 48 h (100 = growth as untreated, 0 = no growth, -100 = all killed)
One experiment concerns NCI-H23 lung. Particulars: 10 µM unless noted.
For the next experiment, the system named is NCI-H226 lung. To be noted: 10 µM unless noted.
The subject of a further experiment is NCI-H322M lung. To be noted: 10 µM unless noted.
The next experiment deals with HOP-62 NSCLC. To be noted: 10 µM unless noted.
A further experiment relates to NCI-H460 lung. Particulars: 10 µM unless noted.
Another experiment has as its system 786-0 renal. To be noted: 10 µM unless noted.
For a further experiment, the system named is COLO 205 colon. Particulars: 10 µM unless noted.
In the next experiment the test system is DU-145 prostate. To be noted: 10 µM unless noted.
The next experiment concerns K-562 leukemia. Particulars: 10 µM unless noted.
The subject of the next experiment is MALME-3M melanoma. Particulars: 10 µM unless noted.
Another experiment concerns MDA-MB-231 breast. Particulars: 10 µM unless noted.
Another experiment concerns RXF 393 renal. Particulars: 10 µM unless noted.
The next experiment concerns SF-268 CNS. Particulars: 10 µM unless noted.
Another experiment relates to SF-295 CNS. Particulars: 10 µM unless noted.
The next experiment relates to SF-539 CNS. Particulars: 10 µM unless noted.
The subject of another experiment is M14 melanoma. To be noted: 10 µM unless noted.
The test system of a further experiment is A549/ATCC NSCLC. To be noted: 10 µM unless noted.
The next experiment has as its system UACC-257 melanoma. Particulars: 10 µM unless noted.
The next experiment relates to HOP-92 NSCLC. To be noted: 10 µM.
In the next experiment the test system is NCI-H522 lung. Particulars: 10 µM.

Compounds without any hit were thinned out: in the full panel of roughly 83,000, 20% have a hit.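 Percent growth is the endpoint: 0 to 100 indicates growth inhibition (40 means 60% inhibition), 0 means no net growth, and negative values indicate cell death.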 A number with no mark means an inactive call. Activity calls are given as the source filed them. How the source made its calls: active means growth percent below 10; inactive means the rest.

For `CCCCCCCCC(=O)Nc1ccc(O)cc1`, the growth in the experiment with NCI-H23 lung is 92.3%; in the experiment on NCI-H226 lung, 104%; in the experiment on NCI-H322M lung, 88.1%; in the experiment on HOP-62 NSCLC it was 99.3%; in the experiment on NCI-H460 lung it was 105%; with 786-0 renal, 95.9%. In addition, the growth in the experiment on COLO 205 colon is 94.9%; in the experiment on DU-145 prostate it was 103%; with K-562 leukemia, 91.2%; in the experiment on MALME-3M melanoma it was 87.7%; in the experiment on MDA-MB-231 breast, 92.1%; in the experiment on RXF 393 renal it was 101%. Further, the growth in the experiment on SF-268 CNS was 92%; in the experiment on SF-295 CNS, 101%; in the experiment on SF-539 CNS it was 88.9%; in the experiment with M14 melanoma it was 107%.

With `CCCCCCCCCCCCCCCCCCOP(=O)(O)O`, the growth was 106% in the experiment on NCI-H23 lung; 98.8% in the experiment on NCI-H226 lung; 103% with NCI-H322M lung; 100% with HOP-62 NSCLC; 101% in the experiment with NCI-H460 lung; 105% in the experiment on A549/ATCC NSCLC. For the same compound, the growth was 116% in the experiment on 786-0 renal; 116% with DU-145 prostate; 110% in the experiment with K-562 leukemia; 112% in the experiment with MALME-3M melanoma; 96.6% in the experiment with MDA-MB-231 breast; 114% in the experiment on RXF 393 renal. The growth was 109% with SF-268 CNS, 104% in the experiment with SF-539 CNS, 113% with UACC-257 melanoma and 99.4% in the experiment with M14 melanoma.

Turning to `CCCCN(CCC)CCCCCCCCCCN1CCCc2ccccc21`, the growth in the experiment on NCI-H23 lung is 71.5%; with NCI-H226 lung, 99.5%; with NCI-H322M lung, 99.4%; with HOP-62 NSCLC it was 92.5%; in the experiment on HOP-92 NSCLC, 48.8%; in the experiment with NCI-H522 lung it was 62%. Further, the growth was 97.3% with A549/ATCC NSCLC; 88.8% with 786-0 renal; 91.7% with COLO 205 colon; 77.1% in the experiment with DU-145 prostate; 17.5% with K-562 leukemia; 74.3% with MALME-3M melanoma. For the same compound, the growth in the experiment on RXF 393 renal was 109%; in the experiment with SF-268 CNS it was 75.7%; with SF-295 CNS, 83.6%; in the experiment with SF-539 CNS, 101%; in the experiment with UACC-257 melanoma it was 106%; with M14 melanoma, 88.6%.

`O=C(NC1CCN(Cc2ccccc2)CC1)c1cc(-c2cccnc2)nc2ccc(Cl)cc12`: the growth in the experiment with NCI-H23 lung was 67.9%; in the experiment on NCI-H226 lung, 84%; with NCI-H322M lung it was 91.6%; in the experiment with HOP-62 NSCLC, 101%; in the experiment on HOP-92 NSCLC it was 56.5%; in the experiment with NCI-H522 lung, 90.4%. For the same compound, the growth in the experiment on A549/ATCC NSCLC is 56.3%; with 786-0 renal, 78.7%; in the experiment on COLO 205 colon it was -37.3% (active); with DU-145 prostate, 87.5%; with K-562 leukemia, 2.45% (active); in the experiment with MALME-3M melanoma it was 74%. Further, the growth in the experiment on MDA-MB-231 breast is 58.8%; in the experiment with RXF 393 renal, 82.1%; with SF-268 CNS it was 100%; with SF-295 CNS, 67.6%; in the experiment with SF-539 CNS, 63.9%; in the experiment with UACC-257 melanoma, 83.2%. The growth in the experiment with M14 melanoma was 77.9%.

With `Oc1ccc(N=Nc2ccc(N=Nc3ccccc3)cc2)cc1`, the growth was 59.9% with NCI-H23 lung; 57% in the experiment on NCI-H226 lung; 49.7% in the experiment on NCI-H322M lung; 59.3% in the experiment with HOP-62 NSCLC; 79.8% with HOP-92 NSCLC; -15.1% (active) in the experiment with NCI-H522 lung. Further, the growth is 9.84% (active) in the experiment with A549/ATCC NSCLC; 38.3% in the experiment with 786-0 renal; 84.8% with COLO 205 colon; 49.3% in the experiment on DU-145 prostate; -7.03% (active) in the experiment with K-562 leukemia; 111% in the experiment with MALME-3M melanoma. Further, the growth in the experiment with MDA-MB-231 breast is 54.7%; with RXF 393 renal it was 98.2%; with SF-268 CNS it was 36.9%; in the experiment on SF-295 CNS, 8.6% (active); in the experiment on SF-539 CNS, 2.09% (active); in the experiment on UACC-257 melanoma it was 53%. Further, the growth with M14 melanoma was 26.7%.

`C=CCNC(=S)NNc1ccc([N+](=O)[O-])cn1`: the growth is 93.5% in the experiment on NCI-H23 lung; 94.4% with NCI-H226 lung; 89.7% in the experiment with NCI-H322M lung; 105% in the experiment with HOP-62 NSCLC; 98.1% with HOP-92 NSCLC; 80.4% with NCI-H522 lung. In addition, the growth was 101% with A549/ATCC NSCLC; 105% with 786-0 renal; 110% in the experiment with COLO 205 colon; 104% in the experiment with DU-145 prostate; 94.3% with K-562 leukemia; 79.6% in the experiment with MALME-3M melanoma. For the same compound, the growth in the experiment with MDA-MB-231 breast was 89.7%; in the experiment on RXF 393 renal, 104%; with SF-268 CNS it was 97.7%; in the experiment with SF-295 CNS, 96.9%; in the experiment with SF-539 CNS it was 104%; with UACC-257 melanoma, 97.9%. The growth in the experiment with M14 melanoma was 96%.

Consider `CC(=O)CCS(=O)c1ccccc1` (centres undefined), for which the growth in the experiment with NCI-H23 lung is 98.1%; with NCI-H226 lung, 107%; with NCI-H322M lung, 93.7%; in the experiment on HOP-62 NSCLC, 105%; in the experiment on HOP-92 NSCLC, 92.8%; in the experiment with NCI-H522 lung, 82.7%. The growth in the experiment with A549/ATCC NSCLC is 96.1%; in the experiment with 786-0 renal, 105%; in the experiment on COLO 205 colon, 124%; with DU-145 prostate it was 103%; in the experiment with K-562 leukemia, 98.9%; with MALME-3M melanoma it was 97.2%. In addition, the growth is 106% in the experiment with MDA-MB-231 breast; 99.7% in the experiment on RXF 393 renal; 94.9% in the experiment on SF-268 CNS; 97.6% in the experiment on SF-295 CNS; 113% in the experiment with SF-539 CNS; 99.5% in the experiment with UACC-257 melanoma. Moreover, the growth in the experiment on M14 melanoma is 105%.

`CCN(CC)c1ccc2nc3ccc(N=Nc4ccc(O)cc4)cc3[n+](-c3ccccc3)c2c1`: the growth was 63.9% with NCI-H23 lung; 98.1% in the experiment on NCI-H226 lung; 95.8% in the experiment on NCI-H322M lung; 52.5% with HOP-62 NSCLC; 88.4% in the experiment with HOP-92 NSCLC; 37.2% in the experiment on NCI-H522 lung. For the same compound, the growth is 35.9% in the experiment on A549/ATCC NSCLC; 88.5% in the experiment with 786-0 renal; -6.39% (active) with COLO 205 colon; 82.1% in the experiment on DU-145 prostate; 18.2% in the experiment on K-562 leukemia; 35.4% in the experiment with MALME-3M melanoma. The growth is 20.9% in the experiment with MDA-MB-231 breast; 30.6% in the experiment on RXF 393 renal; 81% with SF-268 CNS; 66.8% in the experiment with SF-295 CNS; 89.5% in the experiment with SF-539 CNS; -1.57% (active) in the experiment on UACC-257 melanoma. Further, the growth in the experiment with M14 melanoma is 61.3%.

`COc1ccc(-c2nc(N)n(C(=S)Nc3ccccc3)n2)cc1`: the growth is 92.2% in the experiment with NCI-H23 lung; 92.6% with NCI-H226 lung; 101% with NCI-H322M lung; 87.3% in the experiment on HOP-62 NSCLC; 85.8% in the experiment with HOP-92 NSCLC; 88.5% in the experiment on NCI-H522 lung. Also, the growth with A549/ATCC NSCLC was 102%; in the experiment with 786-0 renal, 105%; in the experiment with COLO 205 colon it was 105%; in the experiment on DU-145 prostate, 108%; with K-562 leukemia, 95%; in the experiment on MALME-3M melanoma, 89.5%. The growth is 93.9% with MDA-MB-231 breast; 103% in the experiment with RXF 393 renal; 96.3% in the experiment with SF-268 CNS; 91.2% with SF-295 CNS; 97.1% in the experiment with SF-539 CNS; 105% in the experiment with UACC-257 melanoma. For the same compound, in the experiment with M14 melanoma, the growth is 98.8%.
